Screening data from PubChem BioAssay.
3T3 cytotox: Cytotoxic Profiling in NIH 3T3 Cell Line of Diverse Libraries Using Quantitative High-Throughput Screening. NIH 3T3 viability, CellTiter-Glo ATP luminescence, 48-72 h. Potency, µM (series often up to 96.7 µM), inactives show top-dose activity change, negative = cytotoxicity, usual class: inhibitors. 94,000 tested, 4.3% active. AID 1345082, 2018; note: nearly all actives have a fitted effect of over 55% in size
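NIH 3T3 cells at 400 cells/well received 23 nL of compound by pintool and were incubated 48 or 72 h at 37 °C. Viability was read as ATP-coupled CellTiter-Glo luminescence.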
hNpr1 antagonist: Natriuretic polypeptide receptor (hNpr1) antagonism - Primary qHTS; AID 1347048, 2019; Atrial natriuretic peptide receptor 1 (Homo sapiens), P16066; 76,000 tested, 1.6% active; HEK293 hNpr1 GloSensor cGMP, ANP-stimulated luminescence; Potency, µM (titrated, usually from 46.3 µM), inactives show top-dose activity change, negative = inhibition, usual class: inhibitors; calls by dose curve; note: nearly all actives have a fitted effect of over 60% in size
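HEK293 cells stably expressing human Npr1 and cGMP GloSensor pGS-40F, loaded 2 h with 2% GloSensor reagent, given compound 30 min at room temperature. Luminescence read before and 20 min after 0.1 nM hNppA.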
Luciferase inh: Firefly luciferase inhibition profiling of diverse chemical library using quantitative high-throughput screening | Potency, µM (series often up to 115 µM), usual class: inhibitors | purified P. pyralis luciferase, luminescence, biochemical | Luciferin 4-monooxygenase (Photinus pyralis), P08659 | 76,000 tested, 2.5% active | AID 1347043, 2019; note: nearly all actives have a fitted effect of over 65% in size
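Luminescence read by CCD imaging after purified firefly luciferase (10nM final) was added to substrate buffer holding 10uM D-luciferin and 10uM ATP, pH 7.5, pre-dosed with compound.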
SNCA viab count: GF-AFC viability counterscreen for inhibitors of alpha-synuclein gene (SNCA) expression. Potency, µM (highest dose often 57.1 µM), without a hit: at the highest dose activity change, negative = cytotoxicity, hits mostly cytotoxic. AID 1671193, 2021. 150,000 tested, 0.12% active. HEK-293-SNCA-luc viability, GF-AFC fluorescence, 24 h;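 note: 0% = DMSO-treated cells and -100% = medium-only wells without cells; nearly all actives have a fitted effect of over 30% in size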
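HEK-293-SNCA-luc cells (1500/well) plated 24 h, then exposed 24 h to a dilution series; GF-AFC added 30 min at 37C, fluorescence 405/540 nm; normalised to medium-only and DMSO wells, Hill fit.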
SNCA expr inh: Primary qHTS assay for inhibitors of alpha-synuclein gene (SNCA) expression; HEK-293 SNCA-luciferase knock-in, luminescence, 24 h; Potency, µM (doses to about 57.2 µM), inactives show at the top dose activity change, negative = inhibition, actives largely listed as inhibitors; 140,000 tested, 0.17% active; AID 1671194, 2021;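 note: plate controls were DMSO cells for no effect and cell-free wells for full effect; nearly all actives have a fitted effect of over 45% in size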
HEK293 tox: Cytotoxic Profiling in HEK 293 Cell Line of Diverse Libraries Using Quantitative High-Throughput Screening; HEK 293 viability, ATP luminescence (CellTiter-Glo), 48-72 h; Potency, µM (top dose mostly 115 µM), for the others: at the top dose activity change, negative = cytotoxicity, hits mostly inhibitors; 94,000 tested, 6.6% active; AID 1345083, 2018; note: nearly all actives have a fitted effect of over 60% in size
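Cells seeded first (HEK 293, 250 cells/well), then compound added by pintool. Incubation ran 48 or 72 hr at 37 degree Celsius. CellTiter-Glo was added and luminescence imaged after 10 min at room temperature.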
Active calls of the source: *; ! = not confirmed by another sample; [ ] = remark or other dose. Sampled rows, rich in hits. Any-hit rate of the full collection: about 7.2%. Unless noted, calls come from the whole dose curve; as a rule, active = well fitted curve in the direction sought with a large enough effect; inconclusive = small, poorly fitted or top-dose-only effect, or another doubt; inactive = no such curve, though single readings can be large; an effect the other way counts as inactive or inconclusive. Unless noted, % is set by controls: 0 for no effect and ±100 for the full control effect; potency is the fitted concentration of half-maximal effect.

For O=C(Nc1cc(-c2cccnc2)nn1-c1ccccc1)c1ccc(C(F)(F)F)cc1 the results were 3T3 cytotox 32µM*, SNCA viab count 1%, SNCA expr inh -4% and HEK293 tox inconclusive.
Screening Cc1cccc(OCC(=O)NCCn2ccn3nc(-c4ccc(C)c(C)c4)cc3c2=O)c1 returned 3T3 cytotox -10%, hNpr1 antagonist -2%, Luciferase inh inactive, SNCA viab count -7%, SNCA expr inh 73% and HEK293 tox inconclusive.
`CCc1ccc(CNC(=O)CCC2CCCN(S(=O)(=O)c3ccccc3C)C2)cc1` (stereo unspecified) gave 3T3 cytotox inconclusive, hNpr1 antagonist -26%, Luciferase inh inactive, SNCA viab count -4%, SNCA expr inh 9% and HEK293 tox 40µM*.
`CC(c1nccs1)N(C)C(=O)c1csc2nc(-c3ccccc3Cl)cn12` (stereo unspecified) gave 3T3 cytotox 50µM*, hNpr1 antagonist -25%, Luciferase inh inconclusive, SNCA viab count inconclusive, SNCA expr inh -26% and HEK293 tox 22µM*.
For COc1cccc(CN2CCOC3(CCN(Cc4ccc(Cl)cc4)CC3)C2=O)c1 the results were 3T3 cytotox inconclusive, hNpr1 antagonist inconclusive, Luciferase inh inactive, SNCA viab count inconclusive, SNCA expr inh -27%[87.6 µM] and HEK293 tox inconclusive.
CC(C)c1noc(Cn2nc(-c3ccccc3)c3ccccc3c2=O)n1 was read as 3T3 cytotox -16%, hNpr1 antagonist -2%, Luciferase inh inactive, SNCA viab count 5%, SNCA expr inh 27% and HEK293 tox -27%.
For CC[n+]1c(/C=C/C=C2/N(C)c3ccccc3C2(C)C)sc2ccccc21 the results were SNCA viab count 10µM* and SNCA expr inh inconclusive.
`CC(C)CNC(=O)N1CC(Oc2ccccc2-c2nc(-c3ccccc3)no2)C1` gave 3T3 cytotox inconclusive, hNpr1 antagonist 0%, Luciferase inh inconclusive, SNCA viab count -11%, SNCA expr inh 5% and HEK293 tox inconclusive.
`CSc1ccc(-c2cccc(C(=O)NCCNC(=O)c3ccc(F)cc3)c2)cc1` gave 3T3 cytotox inconclusive, SNCA viab count -1%[12.5 µM], SNCA expr inh -19% and HEK293 tox inconclusive.
For CC(C)OC(=O)N1CCC(COc2ccc3c(cnn3CCC(=O)O)c2)CC1 the results were 3T3 cytotox 28µM*, hNpr1 antagonist 0%[70.6 µM], Luciferase inh inconclusive, SNCA viab count 8%[87.6 µM], SNCA expr inh 10%[87.6 µM] and HEK293 tox -32%[172 µM].
Screening COc1ccc2c(c1)CN(Cc1ccccc1)C(=O)CCN2C(C)=O returned 3T3 cytotox inconclusive and HEK293 tox -20%.
For COc1ccc(Nc2ccnc(N3CCCC(C(=O)N4CCC(Cc5ccccc5)CC4)C3)n2)cc1 (stereo unspecified) the results were 3T3 cytotox 28µM*, SNCA viab count inconclusive, SNCA expr inh inconclusive and HEK293 tox 20µM*.
Screening COC(=O)[C@@H]1Cc2c([nH]c3ccccc23)[C@H]2C[C@@H](NC(C)C)C[C@@H](c3ccc(C)cc3)N21 returned 3T3 cytotox 40µM*, hNpr1 antagonist 0%[70.6 µM], Luciferase inh inactive, SNCA viab count -26%[87.6 µM], SNCA expr inh -25%[87.6 µM] and HEK293 tox 35µM*.
For CCCN1CCCC12Cc1ccccc1CN(C(=O)C(C)C)C2 (stereo unspecified) the results were 3T3 cytotox inconclusive, SNCA viab count -3%, SNCA expr inh -6% and HEK293 tox 89µM*.
Screening Cn1ncc2c(C(=O)NC3CCN(Cc4ccccc4)CC3)cc(-c3cc(Cl)cc(Cl)c3)nc21 returned 3T3 cytotox -7% and HEK293 tox -14%.
O=C(CC1CCOCC1)NCC1CCN(Cc2cccc(F)c2)CC1 was read as 3T3 cytotox inactive, hNpr1 antagonist -2%, Luciferase inh inactive, SNCA viab count -5%[12.5 µM], SNCA expr inh 25% and HEK293 tox 3%.
For COc1cc2c(cc1-c1ccc(OC(F)(F)F)cc1)OCC(C)(C)CC2CO (stereo unspecified) the results were 3T3 cytotox inconclusive, SNCA viab count -13%[23.9 µM], SNCA expr inh -16%[25.6 µM] and HEK293 tox 22µM*.
`COc1ccccc1Nc1ccnc(N2CCCC(C(=O)NC3CCOC3)C2)n1` (stereo unspecified) gave 3T3 cytotox inconclusive, SNCA viab count -9%[12.5 µM], SNCA expr inh 17% and HEK293 tox inconclusive.
Screening CN1CCCC2(C1)CN(C)c1ccc(C(=O)NCC3CCCCC3)cc12 (stereo unspecified) returned 3T3 cytotox 89µM*, hNpr1 antagonist 4%[70.6 µM], Luciferase inh inactive, SNCA viab count -2%[87.6 µM], SNCA expr inh -7%[87.6 µM] and HEK293 tox 112µM*.
`CC(C)C[C@@H]1N[C@H](C(=O)NCCOc2ccccc2)Cc2cn(C)c3cccc1c23` gave 3T3 cytotox 32µM*, hNpr1 antagonist -22%[70.6 µM], Luciferase inh inactive, SNCA viab count inconclusive, SNCA expr inh inconclusive and HEK293 tox 40µM*.
`Cc1ccc(-c2ccccc2CN2CCC(C(=O)NCC3CC3)CC2)cc1Cl` gave 3T3 cytotox inconclusive and HEK293 tox 35µM*.
Cc1csc(NC(=O)c2cnc3c(c2)N(C(=O)CCc2ccccc2)CCC3)n1 was read as 3T3 cytotox 89µM*, hNpr1 antagonist -1%[70.6 µM], Luciferase inh inactive, SNCA viab count -14%[87.6 µM], SNCA expr inh 14%[87.6 µM] and HEK293 tox inconclusive.
